# An excerpt weighted towards active compounds, which were near 8% of everything screened.
# PostGolgi yeast – growth inhibition of a yeast mutant, post-Golgi transport screen; post-Golgi transport phenotypic cell assay; inhibition, % at 10 µM; actives 0.9% (n = 98,000); AID 739;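 note: yeast cells grown in 1536-well plates; yeast grown about 18 h at 30C before absorbance read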
# PTK2B oligo ant – antagonists of human Pyk2 oligomerization; Q14289; Q293 cells, Pyk2 FERM NanoBiT luminescence; active compounds read low; z-score (the deposit names both 25 µM and 10 µM); actives 0.83% (n = 99,000);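 active = Z-score of -3 or lower, scaled per plate to the spread of control and sample wells; inactive = z-score above -3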;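 note: negative z-score means lost luminescence so less FERM oligomerization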
# PostGolgi ctrl – growth of the yeast control strain, post-Golgi counter-screen. efflux-deficient yeast background strain, growth absorbance A615, 16 h. inhibition, % at 10 µM. actives 5% (n = 98,000). AID 738
# Cav32 inh – human Cav3.2 channel inhibition, primary screen; O95180; Cav3.2-expressing cells, Fluo-4 calcium fluorescence FDSS; active compounds read low; B-score at 10 µM; actives 4% (n = 100,000);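 active = single-dose well whose peak fluorescence ratio is a statistical outlier from its plate by either plate-standardised score or position-corrected B-score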
# Numbers without * were called inactive; · = not tested or not shown. Cut-off read from the data, not from the text of the source, unless noted: active = inhibition above about 30%; inactive = the rest.
SMILES,PostGolgi yeast,PTK2B oligo ant,PostGolgi ctrl,Cav32 inh
CC(=O)Nc1cccc(Oc2nc(C)cc(C)c2C#N)c1,-4.5,·,32.4*,0.331
Cn1nc(C(=O)Nc2nc3ccc(S(C)(=O)=O)cc3s2)ccc1=O,-6.2,2.24,2.3,·
CSc1cccc(NC(=O)C2CCCN2S(=O)(=O)c2ccc(Br)s2)c1 (stereo not given),-2.8,1.05,19.4,-3.17
CCCCC(=O)Nc1sc2c(c1C(=O)OCC)CCC(C=O)=C2Cl,-3.8,-3.04*,24.0,-0.0206
CC1(C(=O)NC23CC4CC(CC(C4)C2)C3)CC1(Cl)Cl (stereo not given),-1.5,-0.51,33.8*,0.371
COc1ccc(CC(=O)Nc2nnc(SCc3ccccc3)s2)cc1S(=O)(=O)N1CCOCC1,-11.0,-0.53,16.2,-3.2
O=C(C#Cc1ccccc1)c1cccc([N+](=O)[O-])c1,3.3,0.39,48.5*,0.893
Cc1cc(C(=O)Nc2ccccc2C(F)(F)F)no1,9.5,1.41,1.9,2.13
Cc1csc(NC(=O)c2cccn2C)n1,-4.4,0.6,30.6*,0.206
COc1cccc(/C=N/NC(=O)c2ccc(OCc3cccc(Br)c3)cc2)c1,0.3,0.64,11.8,-5.97*
CCCCCOC(=O)c1cc(=O)[nH]c2ccccc12,3.4,-3.54*,16.1,·
COc1ccc(-c2nnc(SCC(=O)Nc3ncc(C)s3)n2-c2ccccc2)cc1OC,-7.9,-0.66,-0.6,0.46
N#Cc1c(NC(=O)COC(=O)c2ccc(F)cc2)sc2c1CCC2,-1.4,1.67,36.8*,0.184
CC(C)OC(=O)c1c(N)n(CCCN2CCOCC2)c2nc3ccccc3nc12,10.6,0.38,0.0,1.57
Cc1ccc2nc(NC(=O)CN(C)S(=O)(=O)c3ccc(Br)s3)sc2c1,21.3,-0.65,34.6*,·
CCc1ccc(NC(=O)C2(c3ccccc3)CC2(Cl)Cl)cc1 (stereo not given),-2.2,-3.07*,30.7*,-2.8
COc1ccc(NC(=O)N2CCN(c3nc(-c4cccc(OC)c4)cs3)CC2)cc1,-16.9,-0.07,41.5*,-1.74
O=C(NC1CCN(Cc2ccccc2)CC1)C1CCCN(c2nnc(-n3cccc3)s2)C1 (stereo not given),-6.6,·,10.3,0.945
COc1ccc2nc(NC(=O)CN(c3ccc(C)cc3)S(=O)(=O)c3c(C)nn(C)c3C)sc2c1,-3.6,-2.59,49.7*,-3.08
O=c1c2ccccc2nc(SCc2cccc(F)c2)n1Cc1ccco1,3.6,-0.33,30.7*,-3.38
CCCN(CCC)C(=O)CSc1nc2n[nH]c(C)c2c(=N)n1-c1ccc(OCC)cc1,-2.6,-2.1,14.8,-6.25*
NC(=O)c1ccc(C(F)(F)F)n(Cc2cccc(Cl)c2)c1=O,5.3,-0.36,60.7*,-2.82
CC(C)C(=O)NCCc1nc2ccccc2n1CCCOc1ccc(Cl)cc1,1.6,0.57,23.5,-5.65*
CCN(CCCNC(=O)CCc1nc(-c2ccc(OC)cc2)no1)c1cccc(C)c1,-2.8,0.64,28.9,-8.81*
C#CCN1C(=O)C(O)(CC(=O)c2ccc3c(c2)OCCO3)c2ccccc21 (stereo not given),-5.6,·,-3.9,-3.8*
SMILES,PostGolgi yeast,PTK2B oligo ant,PostGolgi ctrl,Cav32 inh
CCCn1nc(NC(=O)CC(C)C)c2cc3ccccc3nc21,4.2,-0.69,5.4,-0.37
CCOC(=O)N1CCN(CC(O)COCCC23CC4CC(CC(C4)C2)C3)CC1 (stereo not given),3.9,0.45,31.0*,-1.76
CC(C)N1C(=O)C(Cc2nc3ccccc3c(=O)n2-c2ccccc2)c2ccccc21 (stereo not given),-6.5,-0.99,27.2,-1.83
Cc1nn(C)c(C)c1CN(C)S(=O)(=O)c1ccc2ccccc2c1,·,-0.3,·,1.69
O=C(Nc1nnc(-c2ccccc2)o1)c1ccc(Cl)cc1,109.7*,1.27,73.8*,-3.17
CCCCOC(=O)Cc1c(O)c2ccccc2[nH]c1=O,32.3*,2.57,3.0,-0.337
CCOc1ccc2oc(=O)cc(C)c2c1,4.2,1.87,35.8*,-0.0278
CCCc1nc(SCC(=O)Nc2cc(C)on2)c2ccccc2n1,-12.5,0.15,12.9,·
O=C(/C(=C/c1ccc(Cl)cc1)c1nc2ccccc2[nH]1)c1ccccc1,61.7*,-0.4,102.4*,0.92
Cc1ccc(S(=O)(=O)N2CCN(S(=O)(=O)N(C)C)CC2)c(C)c1,12.7,-0.32,7.0,0.0863
COc1ccc(CNC(=O)Nc2ccc(C)cc2)cc1,-3.2,1.06,0.3,0.0311
O=c1ccc(/C=C/c2ccccc2)nn1Cc1ccc(Cl)cc1Cl,-10.8,0.71,24.3,0.576
CCCCn1c(-c2cccs2)nc2nc3ccccc3nc21,-12.4,-2.06,31.1*,-0.244
COc1cccc(CNCCc2c[nH]c3ccccc23)c1OCc1ccc(F)cc1,93.0*,1.38,80.8*,-1.15
Cc1ccccc1CSCCNC(=O)CSCc1ccc([N+](=O)[O-])cc1,-5.3,-0.43,22.7,·
COC(=O)C1=C(C)Nc2nnnn2C1c1cc(OC)ccc1OC (stereo not given),-7.6,-0.32,8.9,1.81
O=C(NCc1ccc2c(c1)OCO2)c1cc(-c2ccccc2Cl)on1,-7.8,-1.1,27.5,-3.16
CN1CCN(Cn2cc(/C=C/C(=O)c3ccccc3)c3ccccc32)CC1,15.5,-1.82,34.0*,-0.493
CNC(=O)c1sccc1SCc1c(Cl)cccc1Cl,-3.7,-0.97,46.0*,-1.56
CCCc1nc2ccccc2n1CCOc1ccccc1,7.9,-0.07,9.3,-5.28*
Cc1cc(C)c(S(=O)(=O)N2CCC(C(=O)NCc3ccc(Cl)cc3Cl)CC2)c(C)c1,100.3*,-1.03,89.1*,-4.74*
O=C(Cn1cnc2c(oc3ccccc32)c1=O)NCC1CCCO1 (stereo not given),9.2,0.82,-7.6,0.195
CC(Oc1ccccc1)C(=O)Nc1cccc(-c2nc3ccccc3[nH]2)c1 (stereo not given),-5.9,-1.14,15.2,-4.61*
O=C1CCCN1CN(C(=O)c1ccccc1)c1ccc(F)cc1,-2.5,0.11,6.5,0.945
COC(=O)c1c(-c2ccco2)csc1NC(=O)C1CC=CCC1C(=O)O (stereo not given),0.0,-0.36,6.5,0.636
SMILES,PostGolgi yeast,PTK2B oligo ant,PostGolgi ctrl,Cav32 inh
CCOC(=O)c1c(C)nn(Cc2cccc(Cl)c2)c1N,-2.3,-0.67,24.5,-0.441
CN(CCOc1ccccc1)S(=O)(=O)c1ccc2oc3ccccc3c2c1,-1.7,-1.39,18.1,-5.43*
c1ccc(Oc2cccc(OCCCCSc3ncccn3)c2)cc1,9.3,-3.3*,10.5,-1.69
CCN(CC)c1ccc2cc(-c3nc4ccccc4n3C)c(=O)oc2c1,-6.0,-1.38,2.2,-1.35
CCC(=O)NCCc1nc2cc(NC(=O)c3ccc(OC)cc3)ccc2n1C,-8.4,0.2,2.2,0.761
CCC(C)NS(=O)(=O)c1ccc(OCC(=O)N2CCCC2)cc1 (stereo not given),·,0.18,·,-0.123
O=C(Nc1ccc2nc(SCc3ccc(Cl)cc3)sc2c1)c1ccccc1C(=O)N1CCOCC1,-4.5,0.4,33.4*,-1.05
CC(Nc1ccc(Br)cc1)C(=O)N/N=C/c1ccccc1OCc1ccccc1 (stereo not given),16.8,-0.6,26.1,-3.3

# High-throughput results from PubChem.
